Hits are enriched below; roughly 10% of the tested compounds scored in any of these assays.
Lamin A splicing – modulators of lamin A splicing | Potency, µM (titrated, usually from 46.1 µM), inactives show at the highest dose ratio change, negative = inhibition, actives largely listed as inhibitors | 200,000 compounds, 0.01% hits | HeLa LMNA splicing GFP/RFP minigene ratio, 48 h; active means well fitted inhibition curve with a large enough effect in the signal ratio, with a control signal flat, not every such curve was filed as active; inconclusive means small, poorly fitted or top-dose-only effect, or effect the other way, or a change in a side signal; the % refers to the signal ratio; further: potency means the concentration at half of the fitted maximal effect
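S3 HeLa stable clones carrying a lamin A-EGFP splicing minigene plus DsRed2 were seeded at 600 cells/well in Opti-MEM with 2% FBS, pin-dosed and incubated 48 h at 37°C. Acumen cytometry (488 nm) gave the GFP/RFP total-intensity ratio.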
IMPase inh – membrane-permeable compound that blocks inositol monophosphatase; P97697; 120,000 tested, under 10 active; CHO-M1 cells, IP1 accumulation, HTRF TR-FRET ratio; inhibition (IP1 accumulation), % at 46.1 µM; active means well fitted curve in the direction sought with a large enough effect in the signal ratio, not every such curve was filed as active; inconclusive means small, poorly fitted or top-dose-only effect, or a change in a side signal; inactive means no such curve, though single readings can be large or run the other way; the % refers to the signal ratio;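 further: cells stimulated with carbachol in lithium chloride buffer; plate controls were DMSO basal wells for no effect and reference inhibitor wells for full effect; higher means more IMPase inhibition seen as more IP1 and lower FRET ratio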
Target sequence (P97697 whole entry, looked up): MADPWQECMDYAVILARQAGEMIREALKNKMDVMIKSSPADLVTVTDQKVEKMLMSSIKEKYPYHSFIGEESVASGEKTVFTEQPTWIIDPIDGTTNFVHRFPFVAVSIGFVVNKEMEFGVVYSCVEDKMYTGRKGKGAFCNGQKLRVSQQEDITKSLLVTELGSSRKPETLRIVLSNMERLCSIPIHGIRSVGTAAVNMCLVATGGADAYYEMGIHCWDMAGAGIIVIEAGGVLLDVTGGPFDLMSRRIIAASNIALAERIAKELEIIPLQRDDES
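Carbachol-driven Gq signalling in CHO-M1 cells (2000/well) generates IP1. Compounds that block IMPase raise IP1 and so reduce the FRET signal from Eu-anti-IP1 and d2-IP1 after a 10 min room-temperature lysis.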
Luc counter – blocks Kinase-Glo luciferase, a counter-screen artifact. Kinase-Glo luciferase, ATP luminescence, 8 min. 200,000 compounds, 0.28% hits. AID 1379. Potency, µM (doses to about 38.3 µM), without a hit: top-dose activity change, negative = inhibition, actives largely listed as inhibitors; active means well fitted inhibition curve with a large enough effect; inconclusive means small, poorly fitted or top-dose-only effect; further: potency means the concentration at half of the fitted maximal effect; nearly all actives have a fitted effect of over 60% in size
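Compound is pinned into ATP-containing buffer (10 uM ATP, imidazole pH 7.2, 7 mM MgCl2). Kinase-Glo luciferase reagent is then added. Light output is recorded following an 8-min room-temperature incubation.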
ALDH1A1 inh – blocks purified human ALDH1A1 activity. P00352. Purified ALDH1A1, NADH fluorescence, propionaldehyde substrate. Potency, µM (titrated, usually from 75.3 µM), for inactives: top-dose activity, negative = inhibition, usual class: inhibitors. 220,000 compounds, 7.3% hits;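 further: potency means the concentration at half of the fitted maximal effect; plate controls were no enzyme wells and a reference inhibitor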
Target sequence (P00352 whole entry, looked up): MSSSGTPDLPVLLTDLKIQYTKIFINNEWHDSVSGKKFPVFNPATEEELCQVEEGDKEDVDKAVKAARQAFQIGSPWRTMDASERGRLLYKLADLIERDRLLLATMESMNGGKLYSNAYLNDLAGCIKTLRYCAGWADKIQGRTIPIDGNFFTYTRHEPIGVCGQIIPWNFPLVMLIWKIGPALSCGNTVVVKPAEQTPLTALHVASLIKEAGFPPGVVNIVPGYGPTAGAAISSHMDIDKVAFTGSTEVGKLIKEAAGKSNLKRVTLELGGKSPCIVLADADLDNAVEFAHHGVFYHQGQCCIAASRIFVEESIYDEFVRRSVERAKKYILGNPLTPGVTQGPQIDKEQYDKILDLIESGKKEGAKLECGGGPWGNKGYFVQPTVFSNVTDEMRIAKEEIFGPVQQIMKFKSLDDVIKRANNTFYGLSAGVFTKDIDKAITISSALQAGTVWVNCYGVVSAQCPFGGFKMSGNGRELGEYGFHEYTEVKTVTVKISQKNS
HPGD inh – HPGD (human) dehydrogenase inhibition; P15428; purified HPGD, NADH fluorescence kinetic, PGE2 substrate; Potency, µM, for the others: top-dose activity change, negative = inhibition, actives largely listed as inhibitors; 150,000 compounds, 4.3% hits; further: potency means the concentration at half of the fitted maximal effect
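20 nM HPGD preincubated 15 min at room temperature with compound in 50 mM Tris-HCl pH 8, 0.01% Tween 20. Started with 1 mM NAD+ and 30 uM prostaglandin E2; NADH fluorescence (360/450 nm) read 5 times over 30-s intervals, last minus first.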
PNC assembly inh – blocks assembly of the perinucleolar compartment; activity change (PNC), negative = inhibition, % at 10 µM; 140,000 compounds, 3.1% hits; PC3M PTB-GFP, PNC prevalence imaging, 16 h; stronger effect = lower value;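 active means readout at or below -70, meaning at least 70% loss of cells showing the perinucleolar compartment, a nuclear body marking cancer cells; inconclusive means readout between -30 and a set limit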;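 further: plate controls were DMSO wells for no effect and camptothecin positive control wells for full effect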
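Read-out is percentage of cells bearing a perinucleolar compartment, from automated 20x imaging of fixed, Hoechst-stained PC3M PTB-GFP cells. Cells were seeded 4 h, then exposed 16 h to compound (23 nl of library stock) in duplicate plates.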
Active calls of the source: *; u = inconclusive; x = no result shown; [ ] = remark or other dose. Unless noted, the call rests on the fitted dose curve; in most records, active means well fitted inhibition curve with a large enough effect (not every such curve was filed as active); inconclusive means small, poorly fitted or top-dose-only effect, or another doubt; inactive means no such curve, though single readings can be large or run the other way. Unless noted, on the % scale 0 is the no-effect control and ±100 the full control effect.

SMILES	Lamin A splicing	IMPase inh	Luc counter	ALDH1A1 inh	HPGD inh	PNC assembly inh
CCOc1nc(C#N)nc(N2CCCCC2)n1	u	18	2%	u	-13%	7
COC(=O)c1sccc1NC(=S)N1CCC(C)CC1	0%	0	-2%	20µM*	-6%	-12
COc1ccc(CCNC(=O)C(=O)Nc2ccc(C)c(C)c2)cc1	x	-7	x	x	x	x
COc1ccc2c(C=O)c[nH]c2c1	-12%	x	-4%	6.3µM*	-12%	u
CCc1ccc(-n2nc3ccc(NC(=O)COc4ccc(OC)cc4)cc3n2)cc1	x	7	x	x	x	x
CCCCSc1nc2sc3c(c2c(=O)n1-c1ccccc1C)CC(C)(C)OC3	x	3	x	x	x	x
CCS(=O)(=O)Nc1ccc(Cc2ccc(NS(=O)(=O)CC)cc2)cc1	u	11	-2%	2%	5.6µM*	u
CCOC(=O)C1=C(c2ccccc2)NC(=O)NC1c1ccc(O)c(OCC)c1 (stereo not given)	-10%[46 µM]	x	-1%	-11%	x	x
CCOC(=O)c1ccc(NC(=O)C2C3C=CC(C3)C2C(=O)O)cc1 (stereo not given)	12%	-1	8%	u	-9%	7
COc1ccc(NC(=O)CSc2nnc(C)n2Cc2ccccc2)cc1	22%	5	-2%	-4%	-13%	-1
C=CC[C@H]1CC(Cc2ccccc2)=C[C@H](CC=C)N1	1%	x	3%	u	-2%	-81*
O=C1C(c2c(O)[nH]c3ccccc23)=Nc2ccccc21	7%[46 µM]	x	x	16%	x	x
CCc1ccccc1NS(=O)(=O)c1ccc(-c2coc(C)n2)cc1	-14%[46 µM]	x	x	x	x	x
Cc1ccc(Sc2ncnc(N)c2[N+](=O)[O-])cc1	u	-4	3%	0%	-19%	-19
C/C(=N\NC(=O)c1cc(C(C)C)[nH]n1)c1ccco1	u	2	8.9µM*	3%	22µM*	5
Clc1ccc(OCc2nc(-c3ccncc3)no2)c(Cl)c1	u	4	-2%	10%	13µM*	38
COC(=O)c1ccc(C(NC(=O)OCc2ccccc2)/C(=C/[C@@H](C)C(=O)NCc2nc3ccccc3s2)c2cccnc2)cc1 (stereo not given in full)	x	x	-2%	-7%	-9%	x
CCCCN(CC)C(=O)CN1C(=O)c2ccccc2C1=O	12%	0	-3%	-7%	-1%	-2
O=C1C=CC(=C(c2ccc(O)cc2)c2ccc(O)cc2)C=C1	x	x	-1%	-10%	14µM*	x
Cc1nc(CNS(=O)(=O)c2cc(C)c(C)cc2C)cs1	-2%	-5	4%	13µM*	-9%	-23
O=C(CN1C(=O)NC2(CCCCC2)C1=O)NCc1cccs1	-17%	x	2%	10%	0%	-28
CC(C)C1O[C@H](/C=C\c2ccccc2)OCC1(C)C (stereo not given in full)	x	x	-6%[7.66 µM]	u	-12%	x
CCOC(=O)C1CCCN(C(=O)c2ccc(CNc3c(N4CCC(C)CC4)c(=O)c3=O)cc2)C1 (stereo not given)	-9%	-6	2%	u	10µM*	9
CCN1CCN(C(=O)c2ccc(C(F)(F)F)cc2)CC1	5%[46 µM]	x	2%	12%	x	x
O=C1C(=O)N(Cc2cccc([N+](=O)[O-])c2)c2ccccc21	4%	x	0%	0.05µM*	u	155
SMILES	Lamin A splicing	IMPase inh	Luc counter	ALDH1A1 inh	HPGD inh	PNC assembly inh
CC(=O)C(=Cc1ccc(O)cc1)C(C)=O	-5%[46 µM]	x	x	7.1µM*	x	x
CC(=O)N1CCN(C(=S)c2ccc(N(C)C)cc2)CC1	u	2	-2%	8.9µM*	20µM*	9
CN(C)/C=C/c1onc(-c2c(Cl)cccc2Cl)c1C#N	-4%[9.22 µM]	x	-3%	13µM*	x	x
CC(C)NC(=O)c1ccc2c(c1)nnn2C	-1%	-11	-3%	1%	-4%	6
COc1ccc(NC(=S)Nc2ccc(OCc3ccccc3)cc2)c(OC)c1	u	-1	3%	10µM*	-24%	28
O=C1C(Nc2ccccc2)=CC(=O)c2ncccc21	x	x	x	16µM*	x	x
O=C(COC(=O)CCCNC(=O)c1ccc(Cl)cc1)NCc1ccccc1Cl	15%	2	4%	4.5µM*	u	22
CCCCn1c(SCC(=O)Nc2cccc(OC)c2)nc2ccsc2c1=O	11%[46 µM]	x	x	x	x	x
CC(Sc1nc(-c2ccc(F)cc2)cs1)C(=O)Nc1ccc(Cl)cn1 (stereo not given)	-6%	x	-2%	1%	-18%	-100*
CCN(CC)C(=O)c1sc(NC(=O)c2ccc3c(c2)OCO3)c(C#N)c1C	-10%	-5	-2%	u	6.3µM*	u
CCOc1ccccc1CNC(=O)c1cc2c(=O)n(Cc3cccnc3)ccc2nc1C	6%[46 µM]	x	x	x	x	x
O=C(COC(=O)c1cccs1)NCc1ccco1	-13%	1	13%	1%	-12%	-6
O=C(CSc1ccc([N+](=O)[O-])cc1)NCC1CCCCC1	x	x	-2%	28µM*	x	x
COC(=O)C1=C(C)NC(C)=C([N+](=O)[O-])[C@@H]1c1ccccc1C(F)(F)F	x	-2	1%[39.9 µM]	-7%	-7%	x
COc1ccc(NS(=O)(=O)c2cccc(C(=O)NNC(=O)c3cc(C)oc3C)c2)cc1	-5%	x	-1%	-5%	-7%	32
COCCCNC(=O)c1ccc2c(=O)n(CC3CCCO3)c(=S)[nH]c2c1 (stereo not given)	-3%	4	0%	u	-16%	72
CCN(CC)c1ccc(NC(=O)CN2C(=O)c3cccnc3Sc3ccccc32)c(C)c1	12%[46 µM]	x	x	x	x	x
C=CCn1c(SCCN2CCOCC2)nc2c1c(=O)[nH]c(=O)n2C	-19%	-2	1%	-6%	-19%	u
Cc1nc(NC(=O)c2ccc([N+](=O)[O-])cc2Cl)sc1C(=O)N(C)C	15%	x	-3%	13µM*	14µM*	36
CCCN1C(=O)/C(=C/c2ccc(C)o2)SC1=Nc1ccc(OCC)cc1	0%	2	-3%	7.9µM*	-11%	u
COc1cc(CNC(=O)c2cnc(SC)nc2-c2ccccc2)cc(OC)c1OC	-6%[46 µM]	x	x	x	x	x
COc1ccccc1N1CCN(c2nc(-c3ccccc3)cc(C(F)(F)F)n2)CC1	3%	3	0%	5%	-9%	-12
COc1ccc(C(=O)CSc2nc3ccccc3n2CC(=O)NC(C)(C)C)cc1	5%	0	0%	2.2µM*	-2%	54

Assay outcomes deposited in PubChem BioAssay by National Center for Advancing Translational Sciences (NCATS).
